# CYP2C19 activ: human CYP2C19 activators, primary screen, biochemical, luminescence; activation factor at 5 µM; recombinant CYP2C19, luciferin-H EGE luminescence; stronger effect = higher value; 0 = fully inhibited enzyme, 1 = untreated enzyme; AID 1025, 2008; 96,000 tested, under 10 active;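 active means activation factor of at least 2 at 5 µM in the primary screen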;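 further: 0 = wells with 2.5 mM tranylcypromine and 1 = vehicle-only wells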
# CYP2C19 inhib: blockers of cytochrome P450 2C19 activity – biochemical, luminescence, ADME assay, primary screen; P33261; CYP2C19 Supersomes, luciferin-H EGE luminescence, 30 min; inhibition, % at 5 µM; hit rate 21% among 96,000;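 active means CYP2C19 inhibition above a set limit at 5 µM in the primary screen, cut at about 50% in these data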;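 further: plate controls were negative control wells for no effect and 2.5 mM tranylcypromine positive control for full effect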
# PLAP activator: PLAP enzyme activators, biochemical, luminescence, HTS; Alkaline phosphatase, placental type (Homo sapiens), P05187; purified PLAP enzyme, luminescent substrate read-out; stronger effect = higher value; activation fold at 20 µM; hit rate 1.2% among 96,000; AID 696, 2007; in the data active means activation fold above about 2
# CYP2C9 act: human CYP2C9 activators, primary screen, biochemical, luminescence | Cytochrome P450 2C9 (Homo sapiens), P11712 | recombinant CYP2C9, luciferin-H conversion; stronger effect = higher value; factor 1 = untreated enzyme, 0 = blocked | activation factor at 5 µM | hit rate 1.4% among 96,000 | AID 1024, 2008;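 active means activation factor of 2 or more for CYP2C9 at a 5 µM dose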;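 further: 0 = sulfaphenazole-blocked wells and 1 = vehicle-only wells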
# Target sequence (P11712 whole entry, looked up): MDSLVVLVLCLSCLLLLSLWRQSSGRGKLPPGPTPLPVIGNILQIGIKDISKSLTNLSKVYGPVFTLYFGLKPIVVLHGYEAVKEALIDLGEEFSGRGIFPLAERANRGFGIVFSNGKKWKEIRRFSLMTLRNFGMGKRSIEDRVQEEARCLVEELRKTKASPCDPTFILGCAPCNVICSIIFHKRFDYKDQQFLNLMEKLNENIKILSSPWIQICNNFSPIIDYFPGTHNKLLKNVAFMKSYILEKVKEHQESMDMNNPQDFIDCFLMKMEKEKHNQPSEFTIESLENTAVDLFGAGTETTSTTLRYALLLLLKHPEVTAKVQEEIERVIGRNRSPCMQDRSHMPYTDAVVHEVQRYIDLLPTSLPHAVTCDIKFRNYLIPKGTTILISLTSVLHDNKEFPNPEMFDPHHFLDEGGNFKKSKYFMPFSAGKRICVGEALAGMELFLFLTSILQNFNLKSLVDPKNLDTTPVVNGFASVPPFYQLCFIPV
# CYP2C9 inh: blockers of cytochrome P450 2C9 activity – biochemical, luminescence, ADME assay, primary screen; P11712; CYP2C9 Supersomes, luciferin-H conversion; inhibition, % at 5 µM; hit rate 20% among 96,000; AID 777, 2007;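 active means blocking of liver enzyme CYP2C9 beyond about 50% at 5 µM, limit read from the data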
# * marks the source's active call; other numbers are inactive results. In the library only some 31% were active in any assay of this set; here they are far more common.
SMILES,CYP2C19 activ,CYP2C19 inhib,PLAP activator,CYP2C9 act,CYP2C9 inh
COc1cccc(C(=O)N2CCN(S(=O)(=O)Cc3ccccc3)CC2)c1,0.6,41.0,1.1,0.7,29.1
Cc1c(-c2ccccc2)sc(Br)c1C(=O)N1CCOCC1,0.8,24.0,1.4,1.3,-31.1
CCOC(=O)N1CCC(NC(=O)C2CCN(S(=O)(=O)c3c(C)noc3C)CC2)CC1,1,-1.9,1,1.2,-16.6
Cn1c(=O)oc2cc(S(=O)(=O)NCc3ccccc3)ccc21,0.4,59.2*,0.9,1.7,-67.5
COc1ccccc1N1C(=O)CC(N2CCc3ccccc32)C1=O (stereo not given),0.1,90.8*,1.3,1.1,-5.4
CCCc1c(C)[nH]c2ccc(NC(C)=O)cc2c1=O,0.9,6.1,1,0.6,42.6
O=C(COC(=O)Cn1cnc2ccccc21)NCCc1ccccc1,1.1,-5.7,1,1.1,-11.3
COc1ccc(CC(=O)Nc2ccc(S(=O)(=O)Nc3nccc(C)n3)cc2)cc1,1.1,-10.2,2.1*,0.9,13.4
O=C(NCc1cccc(Cl)c1)c1cnn2c1NC(c1ccco1)CC2C(F)(F)F (stereo not given),0.5,49.4,0.8,0.6,40.9
CCCCN1C2=NCCCN2c2cc(C)c(C)cc21,1.1,-8.2,0.8,1,2.2
N#Cc1cn(CC(=O)NCCc2c[nH]c3ccccc23)c2ccccc12,0.5,50.2*,0.8,0.3,66.3*
COc1ccc(N2C(=O)CCC(C(=O)N3CCCCCC3)C2c2ccc(OC)c(OC)c2)cc1 (stereo not given),1.1,-5.8,1.2,1.1,-5.5
CC(C)CNC(=O)C1CCN(c2ccc(S(=O)(=O)N3CCOCC3)cc2)CC1,1.1,-14.3,1.3,0.7,27.8
COc1cccc(CNC(=O)c2ccccc2N)c1,0.2,78.2*,0.9,0.9,8.8
CC(C(=O)Oc1ccc2c(c1)OCO2)N1C(=O)c2ccccc2C1=O (stereo not given),0.4,61.7*,1.1,0.6,42.0
CCN(CC)CCNC(=O)CS(=O)Cc1nc(-c2ccccc2Cl)oc1C (stereo not given),0.9,6.5,1.3,0.8,17.5
CCn1c(SCC(=O)NCc2ccco2)nnc1C(C)C,0.9,10.9,1.3,1.3,-26.9
O=C(Nc1ccc2c(c1)CCC2)c1cc(S(=O)(=O)N2CCN(c3ccccc3)CC2)ccc1Cl,0.8,23.6,1.3,0.4,56.3*
O=C(c1cnc2sccn2c1=O)N(Cc1ccccc1)c1ccccn1,1,-2.3,1,0.5,50.3*
Cc1c(C(=O)N(C)C)sc(NC(=O)c2cc([N+](=O)[O-])cc([N+](=O)[O-])c2)c1C#N,1,0.1,1.3,0.5,47.3
CCOC(=O)CC1C(=O)NCCN1C(=O)c1c(F)cccc1F (stereo not given),1,0.6,1.1,0.9,12.0
Cc1ccc(C)c(C(=O)N(Cc2nc(-c3ccc(Cl)cc3)no2)C(C)C)c1,0.2,83.1*,1.6,0.1,88.2*
Cc1ccccc1[C@@H]1C(C#N)=C(N)S[C@H]1C(=O)c1ccccc1,0,100.1*,0.7,0,98.3*
COc1cc(CC(=O)Nc2nccs2)cc(OC)c1OC,0.2,79.8*,1.2,0.6,40.7
O=C1N[C@@H](Cc2ccccc2)C(=O)N1CCN1CCOCC1,1,4.5,0.8,1.3,-26.3
SMILES,CYP2C19 activ,CYP2C19 inhib,PLAP activator,CYP2C9 act,CYP2C9 inh
CCCCSc1nnc2n(CCc3ccccc3)c(=O)c3c4c(sc3n12)COC(C)(C)C4,0.2,80.5*,1.3,0.5,50.6*
Cc1ccc(CNS(=O)(=O)NCc2ccccc2)cc1,0.2,77.1*,0.9,1.1,-7.7
CCn1ncc(C2=NOC(C(=O)Nc3cc(OC)c(Cl)cc3OC)C2)c1C (stereo not given),0.7,30.2,0.8,1.2,-19.6
Cc1cccc(OCCCC(=O)Nc2nccs2)c1,0.2,75.8*,0.9,0.8,23.5
CC(C)C(=O)N(c1ccc2oc(=O)sc2c1)S(=O)(=O)c1cccs1,0,96.9*,0.9,0.4,60.7*
COc1cc(OC)c(C2N(c3ccc(Cl)cc3)C(=O)C3CCCN32)cc1OC (stereo not given),0.7,29.9,1.4,0.6,35.9
Cc1c(C(=O)O)sc2ncn(C)c(=O)c12,1.1,-9.0,0.9,0.9,14.5
COc1ccc(NCc2nnc(SCC#N)n2-c2ccccc2OC)cc1,0.6,38.2,1.5,0.7,30.3
O=C(NCCNC(=O)c1cccs1)c1ccco1,0.9,5.6,0.8,0.9,6.6
N#CCCCSc1nnc(CSc2nc3ccccc3s2)n1-c1ccccc1,0.6,37.5,1.5,0.5,46.5
Cc1ccc(NC(=O)CSCCc2ccccn2)nc1,0.9,6.3,1.1,0.9,9.0

# Assay outcomes deposited in PubChem by Sanford-Burnham Center for Chemical Genomics.
